Only some compounds are listed: those with a hit (about 1.3% of all), similar ones and a draw of the others.
Glioma ERSR ind – inducers of ER stress response in human glioma cells; U87-MG GRP78 promoter luciferase reporter, 16 h; Potency, µM, for the others: at the top dose activation, actives largely listed as activators; hit rate 0.02% among 420,000; note: potency is the fitted concentration of half-maximal effect; series mostly up to about 76 µM; % of control where 0% means no effect; nearly all actives have a fitted effect of over 35% in size
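Stably transfected U87-MG glioma cells carrying a GRP78-based luciferase sensor; 16 h compound incubation. Luminescence end-point read 10 min after Bright-Glo addition at room temperature.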
PI5P4Ka inh – blocks human PI5P4K alpha kinase activity. PI5P4Kalpha enzyme, ADP-Glo luminescence, 60 min; stronger effect = lower value. max response, %. hit rate 1.2% among 330,000; active = max response of -50% or lower; inconclusive = between -30% and -50%; inactive = -30% or higher; note: value at the top dose of about 77 µM; % is set by controls: 0 for no effect and ±100 for the full control effect
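qHTS, 1536-well: enzyme/substrate mix, compound by pin tool, 5 microM ATP final; RT 60 min; ADP-Glo reagents 1 (45 min) then 2 (30 min); luminescence.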
FEN1 inh – inhibitors of human flap endonuclease 1; P39748; Recombinant FEN1 flap cleavage, fluorescence, 15 min; Potency, µM (doses to about 114 µM), without a hit: at the highest dose activity change, negative = inhibition, hits mostly inhibitors; hit rate 0.35% among 390,000; AID 588795; note: potency is the fitted concentration of half-maximal effect; % is set by controls: 0 for no effect and ±100 for the full control effect; nearly all actives have a fitted effect of over 65% in size
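Potency values derive from four-parameter Hill fits of normalized qHTS data. The reaction used 10 nM FEN1 preincubated 15 min at room temperature with compound, then 50 nM DNA substrate, read at 0 and 15 min.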
PGK inhibitor – blocks T. brucei phosphoglycerate kinase; AID 602233; hit rate 0.043% among 380,000; PGK/GAPDH coupled, Kinase-Glo luminescence, 60 min; Potency, µM (doses to about 57.5 µM), for inactives: top-dose activity change, negative = inhibition, usual class: inhibitors; P07378; note: potency is the fitted concentration of half-maximal effect; % is set by controls: 0 for no effect and ±100 for the full control effect; nearly all actives have a fitted effect of over 60% in size
Target sequence (P07378 whole entry, looked up): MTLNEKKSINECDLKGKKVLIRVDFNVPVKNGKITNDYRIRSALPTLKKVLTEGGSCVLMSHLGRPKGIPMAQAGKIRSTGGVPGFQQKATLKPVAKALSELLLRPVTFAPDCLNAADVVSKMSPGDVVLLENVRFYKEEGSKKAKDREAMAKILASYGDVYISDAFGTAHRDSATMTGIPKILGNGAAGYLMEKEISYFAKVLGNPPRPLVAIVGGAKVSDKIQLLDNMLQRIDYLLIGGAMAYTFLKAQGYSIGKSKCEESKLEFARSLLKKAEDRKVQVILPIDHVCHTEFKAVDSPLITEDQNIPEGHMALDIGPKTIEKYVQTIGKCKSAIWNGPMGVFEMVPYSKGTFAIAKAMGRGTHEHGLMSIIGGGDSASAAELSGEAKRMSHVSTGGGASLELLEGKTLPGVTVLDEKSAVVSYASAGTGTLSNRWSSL
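Luminescent ATP detection (Kinase-Glo Plus) follows a 60-minute room-temperature incubation, with wells lacking PGK as controls. Buffer: 100 mM TEA (pH 7.6), 5 mM MgCl2, 0.01% Tween-20. Coupling enzyme GAPDH (100 nM final) supplies unstable 1,3-BPG in-well.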
WRN helicase inh – WRN helicase (human) inhibition | Q14191 | WRN helicase unwinding, fluorescent forked duplex, kinetic | hit rate 0.46% among 360,000 | AID 651768 | Potency, µM (doses to about 114 µM), without a hit: at the highest dose activity change, negative = inhibition, usual class: inhibitors; note: potency is the fitted concentration of half-maximal effect; % is set by controls: 0 for no effect and ±100 for the full control effect; nearly all actives have a fitted effect of over 55% in size
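Primary qHTS, 1536-well format. 20 nM WRN + compound, 15 min RT; start with 100 nM forked fluorophore/quencher duplex, 2 mM ATP (final); kinetic read ex 525/em 598 nm.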
Pin1 inh – inhibitors of human Pin1; Pin1 FP peptide displacement, HiFluor488, 10 min; hit rate 0.009% among 390,000; AID 504891; Potency, µM (highest dose often 115 µM), for the others: at the top dose activity, negative = inhibition, actives largely listed as inhibitors; Q13526; active = well fitted inhibition curve with a large enough effect in the polarisation, with a control signal flat, not every such curve was filed as active; inconclusive = small, poorly fitted or top-dose-only effect, or effect the other way, or a change in a side signal; inactive = no such curve, though single readings can be large or run the other way; the % refers to the polarisation; note: potency is the fitted concentration of half-maximal effect; % is set by controls: 0 for no effect and ±100 for the full control effect
Target sequence (Q13526 whole entry, looked up): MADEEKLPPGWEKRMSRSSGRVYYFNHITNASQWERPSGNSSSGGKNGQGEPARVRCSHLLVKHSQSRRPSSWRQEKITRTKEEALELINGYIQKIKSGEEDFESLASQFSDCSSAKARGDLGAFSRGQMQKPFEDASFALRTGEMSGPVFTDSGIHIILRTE
* = called active by the depositor; i = inactive; ? = inconclusive; . = no result shown; [ ] = another dose, or the depositor's remark. Unless noted, calls come from the whole dose curve; as a rule, active = well fitted curve in the direction sought with a large enough effect; inconclusive = small, poorly fitted or top-dose-only effect, or another doubt; inactive = no such curve, though single readings can be large; an effect the other way counts as inactive or inconclusive.

SMILES | Glioma ERSR ind | PI5P4Ka inh | FEN1 inh | PGK inhibitor | WRN helicase inh | Pin1 inh
CC1=C(C(=O)OCc2ccccc2)C(c2cccc3ccccc23)NC(=O)N1CCCC(=O)O (stereo not given) | 1.2% | -85.8* | -12.7% | 1.4% | 0.6% | 3.9%
COc1cccc(C2CC(=O)N3CN(c4ccccc4F)CSC3=C2C#N)c1 (stereo not given) | -5.9% | -73.6* | ? | -7.5% | 3.1% | 3.5%
O=C(O)c1ccc(N=c2oc3cc(O)ccc3cc2C(=O)NCc2ccccc2)cc1 | 4.9% | -78.2* | ? | -8.7% | -17.2% | ?
O=C(COC(=O)c1ccc(NS(=O)(=O)c2cccs2)cc1)Nc1nc2c(F)c(F)c(F)cc2s1 | -2.8% | -90.4* | -32.2% | -7.4% | -34.6% | ?
CNc1cccc(S(=O)(=O)N2CCCN(S(=O)(=O)c3ccc4c(c3)OCCO4)CC2)c1 | . | . | . | . | . | 1.9%
OC1(c2cccnc2)CCN(Cc2ccc3c(c2)CN(Cc2cccc(C(F)(F)F)c2)CCO3)CC1 | -3.1% | . | . | . | . | .
Cc1ccc(NS(=O)(=O)c2cc3c(cc2N2CCCCC2)NC(=O)CC3)cc1C | . | . | . | . | . | 14.2%
CC(=O)c1ccc(-c2ccc3c4c(ccc3c2)OC(CNC(=O)C(C)N2CCOCC2)C4)s1 (stereo not given) | -4.0% | . | . | . | . | .
CCc1ccc(C2NC(=S)NC3=C2C(=O)N(c2ccccc2OC)C(c2ccc(CC)cc2)N3)cc1 (stereo not given) | -1.4% | . | -9.4% | -5.5% | -5.7% | ?
COC(=O)C1=C(C)N(CCCC(=O)O)C(=O)NC1c1cccc2ccccc12 (stereo not given) | 2.4% | -70.8* | -3.1% | -1.2% | -3.9% | -12.0%
CCn1c(CSc2nnc(-c3ccncc3)n2CCOC)nc2cc(C(=O)O)ccc21 | -3.8% | -3.8 | ? | -0.1% | ? | -6.6%
CN(C)CCCn1c2c3ccccc3ccc2c2oc(=O)c3ccccc3c21 | -8.4% | -0.4 | 3.16µM* | i | -4.9%[11.6 µM] | -6.9%
C#CCOCCOCCOCCNc1nc(N2CCN(C(=O)CCCCCCCCCCNC(=O)[C@H]([C@@H](C)CC)n3cc(CCCCN=C(N)N)nn3)CC2)nc(N2CCN(C(=O)CCCCCCCCCCNC(=O)[C@@H]([C@H](C)O)n3cc(C)nn3)CC2)n1 | -10.3% | -84.0* | 25.1µM* | 14.2% | 56.2µM* | ?
Cc1cnc(C)c(-c2cc(F)cc3c2OC(CNC(=O)CN2CCCC2)C3)n1 (stereo not given) | 0.1% | . | . | . | . | .
O=C(NC(=S)Nc1ccc(CN2CCCCC2)cc1)c1cccc(OCc2ccccc2)c1 | 1.5% | 2.0 | -5.4% | -3.2% | -4.0% | 2.1%
CC(=O)c1ccc(-c2ccc(/C=C(/Sc3n[nH]c(C)n3)C(=O)O)o2)cc1 | 0.8% | -14.8 | 50.1µM* | -17.4% | -10.6% | ?
Cc1ccc(S(=O)(=O)/N=C2\C=C(NS(=O)(=O)c3ccccc3)C(=O)c3ccccc32)cc1 | 7.2% | ? | ? | -19.3% | ? | -11.6%
O=C1NN(c2ccc(F)c(Cl)c2)C(=O)/C1=C\c1cccc(OC(=O)c2cccs2)c1 | ? | -82.3* | -15.9% | -7.1% | 50.1µM* | .
COc1ccc2[nH]c(=O)c(CN(C3CCCCC3)C(c3nnnn3Cc3ccco3)C(C)C)cc2c1 (stereo not given) | -1.3% | -67.5* | -5.9% | -1.4% | ? | ?
Cc1cc(=O)n2[nH]c(-c3ccsc3-n3c(C)ccc3C)cc2n1 | -3.9% | -86.4* | ? | -17.6% | ? | ?
S=c1[nH]nc(-c2cc(-c3ccccc3)n[nH]2)n1/N=C/c1ccc(Cl)c(Cl)c1 | -1.2% | -19.7 | ? | -22.7% | 35.5µM* | ?
COc1ccccc1-c1ccc(C(=O)NCCN2CCOCC2)c(N2CCN(c3ccccc3F)CC2)n1 | -5.5% | . | . | . | . | .
COc1ccc(-c2csc(N3CCC(C(N)=O)CC3)n2)cc1OC | . | . | . | . | . | 5.6%
Nc1ncc(N=Nc2cc(C(=O)O)ccc2Cl)s1 | -3.8% | -54.1* | ? | -11.6% | -29.2%[11.6 µM] | -12.2%
COc1ccc(N=C2NC(=O)/C(=C\C=C\c3ccco3)S2)cc1 | 10.0% | -81.0* | ? | i | 22.4µM* | ?
SMILES | Glioma ERSR ind | PI5P4Ka inh | FEN1 inh | PGK inhibitor | WRN helicase inh | Pin1 inh
COCCNC(=O)/C(C#N)=C/c1ccccc1Br | 4.4% | -63.3* | -0.9% | 4.8% | 2.3% | -3.9%
Cc1oc(-c2cccc(NC(=O)C3CCCN(C)C3)c2)nc1CNC(=O)c1coc2c1C(=O)CCC2 (stereo not given) | -5.8% | . | . | . | . | .
CC(=O)NCCNc1nc(NC(C)C)nc2cc(-c3ccccc3)sc12 | -1.0% | -17.8 | . | . | -1.4% | .
N#C/C(=C\c1ccc(N2CCOCC2)o1)c1ccccc1 | 11.1% | . | -19.4% | -7.8% | -10.5% | ?
NC1=NC(=O)/C(=C\c2ccc(O)c([N+](=O)[O-])c2)S1 | -1.7% | -79.1* | -1.4% | -1.9% | -28.3% | ?
COc1ccc(C=C2SC(=S)N(CCCN3CCOCC3)C2=O)c(OC)c1 | -0.2% | -13.0 | . | i | 0.7% | .
O=C(CNC(=O)N1CC(=O)Nc2ccccc21)Nc1cc(Cl)ccc1Cl | -3.7% | 0.3 | 39.8µM* | i | 1.0%[11.6 µM] | 13.9%
O=C(O)c1cc(S(=O)(=O)Nc2ccc3oc(=O)sc3c2)ccc1O | -5.6% | -59.7* | -22.9% | -10.2% | 28.2µM* | ?
COc1cc2c(ccc3cc(OC)c(OC)c(O)c32)cc1O | 1.4% | -105.5* | 22.4µM* | 11.2µM* | 17.8µM* | ?
O=C(CCc1ccc(O)cc1)c1c(O)cc(O)cc1O | 2.9% | -68.6* | ? | -9.8% | -3.4% | 0.5%
Cn1nnnc1Sc1ncnc2scc(-c3cccc(C#N)c3)c12 | . | . | . | . | . | 3.9%
O=C(Nc1cccc(NC(=O)c2ccccc2[N+](=O)[O-])n1)c1ccccc1[N+](=O)[O-] | -7.6% | -55.3* | 8.9% | -0.2% | ? | -6.3%
O=C(COc1ccccc1Cl)Nc1ccc(C(=O)O)cc1NC(=O)COc1ccccc1Cl | -9.6% | -64.3* | -0.5% | -7.1% | -27.0% | -14.2%
O=C(Nc1ccc2[nH]ccc2c1)c1ccccc1 | -9.9% | -17.9 | -0.7% | -4.2% | -6.6% | 1.1%
Cc1cc(CNC(=O)c2cnn(-c3ncc4c(n3)-c3ccccc3CC4)c2C2CC2)on1 | 9.4% | . | . | . | . | .
Cc1ccc2nc(/C(C#N)=C/c3ccc(-c4cccc([N+](=O)[O-])c4)o3)[nH]c2c1 | -4.8% | -2.2 | 44.7µM* | -0.6% | ? | 74.2%
Cc1ccc(CNc2nc(C)c(-c3ccn(CCN4CCOCC4)n3)s2)o1 | -3.2% | . | . | . | . | .
Cc1cccc(NC(=O)CSc2cn[nH]n2)c1 | -5.9% | 2.4 | -2.4% | -6.2% | 18.3% | 2.4%
Nc1ccc2nc3c(=O)n(C4CCCCC4)c(=O)[nH]c3nc2c1 | -0.9% | ? | -3.5% | -13.1% | -23.9% | .
COc1ccc(NC(=O)COC(=O)c2cccc(S(=O)(=O)N(C)C)c2)cc1 | -0.2% | 5.4 | -6.9% | -6.2% | -5.0% | 1.7%

Screening data from PubChem.
